Only some compounds are listed: those with a hit (about 3.5% of all), similar ones and a draw of the others.
mHTT-CaM PPI inh: mHTT-calmodulin interaction abrogation | P42858 | AlphaScreen His-mHTT/GST-CaM binding, luminescence | inhibition, % at 15 µM | actives 3.6% (n = 190,000);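 further: 0% = both proteins with DMSO and 100% = one protein alone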
Pf apPOL inh: Pf-apPOL DNA polymerase inhibition. Recombinant Pf-apPOL, molecular beacon fluorescence, 1.5 h. inhibition, % at 10 µM. actives 0.25% (n = 210,000). AID 1794808
* = called active by the depositor; . = no result given. No stated cut-off is given here; in the data, active means inhibition above about 50%; inactive means the rest.

SMILES	mHTT-CaM PPI inh	Pf apPOL inh
CC(=O)Nc1ccc(Nc2nc(-c3c(C)nc4ccccn34)cs2)cc1	21	-4
Cc1ccnc(Nc2nc(CC(=O)NCc3ccco3)cs2)c1	68*	16
CCOc1c(C)cc(-c2ncccc2O)cc1C	-1	0
O=C(O)c1ccc(Nc2cc(N3CCOCC3)c3noc4c3c2C(=O)c2ccccc2-4)cc1	55*	-3
Cn1ncc(N2CCCC(C(=O)NCc3cccs3)C2)cc1=O (stereo not drawn)	0	-7
Cc1ccccc1N1CCC(C(=O)NCc2ccccn2)C1=O (stereo not drawn)	21	-8
O=[N+]([O-])c1cc2c(cc1C=Nc1ccc(O)c(-c3nc4ccccc4[nH]3)c1)OCO2	65*	4
O=C(c1noc2c1CCCCC2)N1CCN(Cc2ccccc2)CC1	2	0
COc1cccc(NC(=O)C2CCc3nc(N4CCOCC4)ncc3C2)c1 (stereo not drawn)	21	-2
CCC(=O)N(c1ccccc1)C1CC(C)Nc2ccccc21 (stereo not drawn)	16	0
CC(=O)c1ccc(OCc2cn(CC(=O)c3ccc(O)cc3)nn2)cc1	4	11
Cc1ccc(N2CCN(C(=O)c3ccnc(N4CCNC(c5ccccc5)C4)c3)CC2)cc1 (stereo not drawn)	24	-6
COC(=O)c1cnc2nc(C)ccc2c1Nc1ccc(OC)cc1	13	2
Cc1cc(C)nc(SC2=CS(=O)(=O)c3ccccc32)n1	-2	25
COc1ccccc1Nc1ncc(-c2cccs2)s1	25	0
O=C(c1ccc(F)cc1)N1CCC(CCOCc2cccc(F)c2)CC1	-11	-5
Cc1cc(=O)n(CC(=O)Nc2ccc(Cl)cc2)c(N2CCCC2)n1	58*	-1
COc1cccc(C(=O)Nc2cc(C)ccc2O)c1	-6	-2
Cc1oc(C2CCN(C(=O)c3ccc(C(C)(C)C)cc3)CC2)nc1C(=O)N1CCCCC1	31	-7
CC1=C(C(=O)Nc2ccc(C)cn2)C(c2ccc(C)cc2)C2=C(CCCC2=O)N1 (stereo not drawn)	9	0
COc1ccccc1C(=O)Nc1ccc2nc(N3CCN(C)CC3)cc(C)c2c1	0	-7
O=C(NC(Nc1cccc([N+](=O)[O-])c1)C(Cl)(Cl)Cl)c1cccc(Cl)c1 (stereo not drawn)	86*	-1
COc1cccc(-c2nn(C)c3sc(C(=O)O)cc23)c1	5	-2
Cc1cc(C)c(O)c(N=Cc2cc3c(cc2[N+](=O)[O-])OCO3)c1	52*	-2
COc1cccc(CN2Cc3cccc4c3[C@H](C=CC4)CC2=O)c1	100*	0
SMILES	mHTT-CaM PPI inh	Pf apPOL inh
O=C(c1ccc(OCC2CCCN2C(=O)Cc2cccc(F)c2)cc1)N1CCCC1 (stereo not drawn)	7	7
CCn1c(N2CCC(C(=O)NCc3ccc4c(c3)OCO4)CC2)cc(=O)n(C)c1=O	42	-3
COCCCN1COc2ccc3c(=O)c(-c4ccccc4OC)c(C(F)(F)F)oc3c2C1	-1	-3
c1ccc(C2C3=C(CCCC3)Nc3ncnn32)cc1 (stereo not drawn)	7	96*
O=C(Cc1ccccc1)Nc1nnc(-c2ccccc2)s1	-1	-1
O=C1CSC(c2ccccc2)N1c1ccc(Oc2ccccc2)cc1 (stereo not drawn)	78*	0
O=C(NCCCSc1ccccn1)Nc1ncccn1	-4	-8
CN(C(=O)c1c[nH]c2ccc(S(=O)(=O)N(C)C3CCCCC3)cc2c1=O)C1CCCCC1	22	-2
Cn1c2c(c3ccccc31)CN(C(=O)c1cccs1)CC2	100*	13
CCC[C@H]1[C@@H](OC(=O)NCc2ccccc2Cl)CC[C@@]23CCCN2C(=O)CCC[C@@H]13	16	-3
Cc1nc2c(C(=O)NCc3ccco3)cnn2c(C)c1Cc1cccc(Cl)c1	31	-5
COc1ccc(/C=C2\N=C(c3cc([N+](=O)[O-])ccc3Cl)OC2=O)cc1OC	6	24
COc1ccc(N2CCN(CCNC(=O)c3c(F)cccc3Cl)CC2)cc1	-10	-3
O=C(Cc1ccccc1F)N1CCCC(c2ccnc(Nc3ccccc3)n2)C1 (stereo not drawn)	86*	-2
CC(=O)N1c2ccccc2NC2=C(C(=O)CC(c3ccc(F)cc3)C2)C1c1cccnc1 (stereo not drawn)	6	1
O=C1C(=O)N(CCCn2ccnc2)C(c2cccc(Br)c2)C1=C(O)c1ccccc1 (stereo not drawn)	-5	1
CCOc1ccccc1NC(=O)N1CC2CCCN2c2ccccc21 (stereo not drawn)	80*	1
CN1CCN(C(=O)c2cnc(-c3ccccc3)nc2N2CCSCC2)CC1	97*	-10
Cc1ccc(O)c(N=C2C(=O)Nc3ccccc32)c1	56*	1
O=C(CCN1C(=O)c2ccccc2C1=O)NCCc1ccc(Cl)cc1	3	-4
COc1cc(C(CCN2CCCC(C)C2)c2c(OC)cc(OC)c3c(C)cc(=O)oc23)cc(OC)c1OC (stereo not drawn)	14	-11
COc1cc(O)c(C(CCN2CCOCC2)c2ccc3c(c2)OCO3)c(OC)c1 (stereo not drawn)	24	-7
Cc1c(C(=O)N2CCN(c3ccc(Cl)cc3[N+](=O)[O-])CC2)oc2ccccc12	61*	8
Cc1cccc2nc(CSc3n[nH]c(N)n3)cc(=O)n12	2	52*
